{"source": "PubChem BioAssay AID463173", "about": "(ICCB-Longwood Screening Facility, Harvard Medical School, 2010)", "note": "Out of some 52,000 compounds screened, about 4,300 (8.3%) were called active. What follows is part of a selection rich in actives, with near analogues and random picks from the rest. Unmarked numbers belong to inactive results. Rule as the data show it: active = survival mostly below about 52% (no sharp cut-off); inactive = mostly above about 56%.", "data": [{"test_system": "DeltatarO mutant", "assay": "growth inhibition of S. aureus wild type versus tarO mutant, primary screen, teichoic acid synthesis inhibitors, RN4220, OD600 (AID 463173)", "settings": "OD600, 18 h, active compounds read low, screened at 18.75 µg/mL (by protocol)", "values": [{"smiles": "Cc1cc(C)c2nc(N(Cc3cccnc3)C(=O)CCS(=O)(=O)c3ccccc3)sc2c1", "survival": "83%"}, {"smiles": "Cc1oc(-c2ccccc2F)nc1CS(=O)CC(=O)NC(C)C", "note": "(centres undefined)", "survival": "89%"}, {"smiles": "COc1ccc(-c2nnc(SCC(=O)Oc3cc(C)ccc3C)o2)cc1", "survival": "67%"}, {"smiles": "Cc1ccc2cccc(NC(=O)COc3cc(C)c(Cl)c(C)c3)c2n1", "survival": "75%"}, {"smiles": "OCc1nc2ccc(-c3ccc4nc(CO)[nH]c4c3)cc2[nH]1", "survival": "51%"}, {"smiles": "Cc1cccc(NC(=O)N2CCC(CN3CCCCCC3)CC2)c1C", "survival": "81%"}, {"smiles": "Cc1nc2cc(C(=O)NCCC3=CCCCC3)ccc2n1-c1ccc(Br)cc1", "survival": "60%"}, {"smiles": "CCCSc1ncc(Cl)c(C(=O)Nc2c(C(=O)c3ccc(F)cc3)oc3ccccc23)n1", "survival": "44% (active)"}, {"smiles": "O=C(COCc1cc(-c2cccs2)on1)N1CCN(c2cccc(Cl)c2)CC1", "survival": "37% (active)"}, {"smiles": "Cc1ccc(S(=O)(=O)N2CCNCC2)cc1", "survival": "87%"}, {"smiles": "COc1ccc(CNc2nc(-c3ccc(OC)c(OC)c3)cc(C(F)(F)F)n2)cc1", "survival": "11% (active)"}, {"smiles": "CCOc1ccccc1NC(=O)CN(CCc1ccccc1)S(=O)(=O)c1ccc(C)cc1", "survival": "106%"}, {"smiles": "COc1ccc(CCCc2nnc(SCC(=O)Nc3cccc(F)c3C)o2)cc1", "survival": "39% (active)"}, {"smiles": "COc1ccc(NC(=O)c2c(NC(=O)c3cccc(C)c3)sc3c2CCCC3)cc1", "survival": "75%"}, {"smiles": "COc1cc2c(cc1OC)C(CC(=O)Nc1ccccc1)C(=O)NN=C2C", "note": "(centres undefined)", "survival": "103%"}, {"smiles": "CCOc1ccc(C(=O)Nc2ccc(Cl)c(-c3nc4cc(C)cc(C)c4o3)c2)cc1", "survival": "66%"}, {"smiles": "CCOc1cc(-c2ccc(OC(=O)c3ccc(Cl)cc3)c(OC)c2)cc(=O)c2c(C)oc(C)c12", "survival": "80%"}, {"smiles": "Fc1ccccc1Cc1cn2cc(-c3ccc(Cl)cc3)nc2s1", "survival": "66%"}, {"smiles": "CCCc1cc(=O)[nH]c(Nc2ccc(C)c(O)c2)n1", "survival": "57%"}, {"smiles": "Cc1cc(C)c2c(=O)cc(C(=O)Nc3c(C)n(C)n(-c4ccccc4)c3=O)oc2c1", "survival": "65%"}, {"smiles": "COc1ccc(NS(=O)(=O)c2ccc(NS(=O)(=O)c3ccc4c(c3)OCCO4)cc2)cc1", "survival": "116%"}, {"smiles": "O=c1c2cnn(-c3ccc(F)cc3)c2ncn1Cc1ccc(F)cc1", "survival": "106%"}, {"smiles": "Cc1ccc(Sc2c(C)nn(C(C)(C)C)c2OC(=O)CC(C)C)cc1", "survival": "-9% (active)"}, {"smiles": "COc1cccc(C(=O)Nc2ccc(-c3nc4ccc(C)cc4s3)cc2)c1OC", "survival": "49%"}, {"smiles": "CCOC(=O)c1cnc2ccc(OC)cc2c1Nc1cccc(C(C)=O)c1", "survival": "9% (active)"}, {"smiles": "C/C=C/C(=O)Nc1ccc(Cl)c(Cl)c1", "survival": "70%"}, {"smiles": "O=C1CCC(=O)N1CNc1ccccc1", "survival": "85%"}, {"smiles": "Cc1cccc(OCc2cc(=O)n3c4c(sc3n2)CCCC4)c1C", "survival": "131%"}, {"smiles": "COc1ccc2oc(=O)cc(CN3CCN(Cc4ccccc4)CC3)c2c1", "survival": "83%"}]}]}
